# Screening data as filed in PubChem BioAssay.
# An excerpt weighted towards active compounds, which were near 3.4% of everything screened.
# FBW7 activator: activators of human E3 ligase FBW7 | AlphaScreen FBW7–phospho-cyclin E peptide binding, activator screen | Q969H0 | normalized activity (activation), % at 26.1 µM | hit rate 0.13% among 650,000 | AID 1259310; in the data active means normalized activity above about 1.9%;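 further: purified mutant Fbw7 with reduced substrate affinity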
# GPR151 activ: activators of human GPR151; Q8TDV0; hit rate 1% among 650,000; PathHunter beta-arrestin GPR151 cells, luminescence; activation, % at 11.2 µM; AID 1508602; in the data active means activation above about 4.9%;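 further: 0% = median of compound wells and 100% = cells with positive control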
# MITF inh: blocks human microphthalmia-associated transcription factor; O75030; AlphaScreen MITF homodimerization, bead proximity signal; inhibition, % at 2.6 µM; hit rate 0.91% among 650,000; in the data active means inhibition above about 50%;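 further: 0% = vehicle wells with protein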
# TEAD-YAP inh: TEAD-YAP interaction inhibition. inhibition, % at 9.12 µM. hit rate 1.4% among 640,000. HEK-TIYL cells, TEAD-Gal4/YAP UAS-luciferase luminescence; in the data active means inhibition above about 32%;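 further: 0% = median of test compound wells and 100% = reference inhibitor wells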
# GPR151 conf act: confirmation of human GPR151 activators; GPR151 PathHunter beta-arrestin cells, luminescence, 90 min; % of EA-reagent control over plate median; activation, % at 11.2 µM; AID 1508609; shares compounds with GPR151 activ; 6,700 tested, under 10 active;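 active means mean percent activation across replicates above the confirmation screen cutoff of 4.91%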
# GPR119 counter: counter-screen for GPR151 activators: effect on human GPR119. activation, % at 11.2 µM. AID 1508611. shares compounds with GPR151 activ. hit rate 0.3% among 6,700. GPR119 PathHunter beta-arrestin cells, luminescence, 90 min; 0 = compound-well median, 100 = enzyme-acceptor control;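 active means mean percent activation in the counterscreen above 29.09%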;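 further: counterscreen on off-target GPR119 to flag nonselective hits from the GPR151 activator screen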
# Target sequence (Q8TDV5 whole entry, looked up): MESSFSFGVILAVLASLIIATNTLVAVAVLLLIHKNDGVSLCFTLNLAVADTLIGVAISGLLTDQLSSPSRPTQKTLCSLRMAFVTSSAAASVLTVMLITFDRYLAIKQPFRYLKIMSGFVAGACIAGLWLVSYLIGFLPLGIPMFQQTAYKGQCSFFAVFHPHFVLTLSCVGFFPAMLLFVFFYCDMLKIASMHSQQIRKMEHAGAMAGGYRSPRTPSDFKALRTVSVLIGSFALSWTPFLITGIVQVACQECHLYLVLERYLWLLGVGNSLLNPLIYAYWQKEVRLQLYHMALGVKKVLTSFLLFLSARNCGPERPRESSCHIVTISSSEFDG
# The depositor's hits bear a star; x = no result shown; ! = not active in a repeat.
SMILES,FBW7 activator,GPR151 activ,MITF inh,TEAD-YAP inh,GPR151 conf act,GPR119 counter
NC(=O)c1ccc(-c2cc(NCCOc3ccccc3)ncn2)cc1,0,2,-1,-9,x,x
COc1ccccc1-n1c(CNC(=O)c2cccs2)nnc1SCC(=O)Nc1cccc(C)c1,0,-1,13,6,x,x
Cc1cccc(N2N=C(c3ccccc3)CC2=O)c1C,0,8.8*,6,14,-1,10
C/C(=N/NC(=O)c1ccccc1)C1CC1,0,2,-8,-58,x,x
O=C(Cc1cn(-c2ccc(N3CCOCC3)nn2)c2ccccc12)NCCCN1CCCC1=O,0,-1,-5,-8,x,x
CCOC(=O)C1=C(C)OC(N)=C(C#N)C1c1ccc(OC)c(OC)c1 (stereo unspecified),0,0,0,-1,x,x
CCN(CC)C(=O)C1CCCN(c2nc(NCCc3ccc(OC)cc3)c3ncn(C4CCCCC4)c3n2)C1 (stereo unspecified),0,10*,12,-6,0,-2
CC(C)CC(=O)N1CCN(C(=O)c2cccs2)CC1,0,-1,7,6,x,x
OC(COc1ccc2ccccc2c1Cl)Cn1ccnc1 (stereo unspecified),0,5.0*,1,-5,0,6
O=C(C(=O)N1CCN(C(c2ccccc2)c2ccccc2)CC1)N1CCCCC1,1,0,2,11,x,x
CC(C)c1nc(C(=O)N2CCCC(N3CCOCC3)C2)cs1 (stereo unspecified),0,6.7*,-7,5,-2,-19
Cc1nonc1CN(C)C(=O)C1CC12CCN(C(=O)c1ccccc1C(F)(F)F)CC2 (stereo unspecified),0,5.3*,4,-14,0,11
O=C(c1ccc(S(=O)(=O)c2ccc(F)cc2)c([N+](=O)[O-])c1)N1CCC2(CC1)OCCO2,0,0,2,4,x,x
CCOC(=O)[C@H](CCc1ccccc1)N[C@@H](C)C(=O)N1[C@H](C(=O)O)C[C@@H]2CCC[C@@H]21,0,7.0*!,-3,7,2,12
COc1ccccc1C(NC(C)=O)c1cc(Cl)c2cccnc2c1O (stereo unspecified),0,0,3,3,x,x
CCN(CC)c1ccc2c(CN3CCOCC3)cc(=O)oc2c1,1,1,-9,-2,x,x
O=C(NC1CCN(Cc2ccccc2)CC1)c1cnc(Nc2ccccc2)s1,0,1,1,3,x,x
O=C(c1ccc2ccccc2c1)N1CCN(c2ccccn2)CC1,0,2,-1,-1,x,x
N#CCC(=O)NCCOc1ccccc1,0,8.6*,11,4,1,1
Cc1ccc(NC2=C([N+](=O)[O-])CS(=O)(=O)C2)cc1,0,6.5*,-2,-4,0,10
COC(=O)c1cc(-c2ccc([N+](=O)[O-])cc2)c2c(=O)[nH]c(=O)n(C)c2n1,0,0,-9,-4,x,x
COc1ccc(OC)c(S(=O)(=O)N2CCN(CC(=O)c3ccco3)CC2)c1,0,6.8*,3,3,0,-7
CC12CCC(C(=O)Nc3ccc(F)c(F)c3)(CC1=O)C2(C)C (stereo unspecified),0,8.8*,-28,13,0,0
Cc1ccc(N2C(=O)C(Cl)=C(N3CCCCC3)C2=O)cc1,0,7.5*,-12,7,-1,-2
Cc1nc2sc3c(c2c(=O)n1-n1cccc1)CCCC3,0,5.9*,7,-3,0,8
SMILES,FBW7 activator,GPR151 activ,MITF inh,TEAD-YAP inh,GPR151 conf act,GPR119 counter
CCOc1ccccc1N(CC(=O)N1CCCC1)S(=O)(=O)c1ccc(C)cc1,0,6.0*,-1,-1,0,-5
O=C(CSc1ncccn1)NCc1cccc(C(F)(F)F)c1,0,5.8*,4,-26,0,-9
Cc1nonc1OCCNCCNc1ccccc1[N+](=O)[O-],0,5.6*,1,1,0,5
COc1ccc(Cl)cc1NC(=O)c1cn(-c2ccc(Cl)cc2)c(=O)c2ccccc12,1,2,-3,-12,x,x
CCOC(=O)CN1C(=O)N[C@@H](c2ccc(Br)cc2)C(C(=O)OC)=C1C,1,5.0*,13,x,1,14
COc1ccc(/C=N/NC(=O)c2ccc(=O)n(C)c2)cc1OC,0,10*,-8,-13,-1,-3
CC(=O)OC(C(=O)NCc1ccco1)c1ccncc1 (stereo unspecified),0,11*,-3,-5,2,6
